Screening data from PubChem BioAssay.
NIH3T3 tox: NIH 3T3 cell cytotoxicity; NIH 3T3 viability, CellTiter-Glo ATP luminescence, 48-72 h; Potency, µM (doses to about 96.7 µM), for the others: top-dose activity change, negative = cytotoxicity, hits mostly inhibitors; 94,000 compounds, 4.3% hits; AID 1345082; further: nearly all actives have a fitted effect of over 55% in size
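NIH 3T3 cells at 400 cells/well received 23 nL of compound by pintool and were incubated 48 or 72 h at 37 °C. Viability was read as ATP-coupled CellTiter-Glo luminescence.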
NPR1 antag: antagonists of human natriuretic peptide receptor Npr1 | 76,000 compounds, 1.6% hits | AID 1347048 | HEK293 hNpr1 GloSensor cGMP, ANP-stimulated luminescence | Potency, µM (highest dose often 46.3 µM), for the others: top-dose activity change, negative = inhibition, usual class: inhibitors | P16066; calls by dose curve; further: nearly all actives have a fitted effect of over 60% in size
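Compound pre-incubated 30 min at room temperature on GloSensor-loaded HEK293 cells stably carrying hNpr1 and the pGS-40F cGMP biosensor. Stimulation uses hNppA at 0.1 nM final; luminescence is taken at baseline and 20 min post-agonist.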
HEK cytotox: HEK 293 cell cytotoxicity; HEK 293 viability, ATP luminescence (CellTiter-Glo), 48-72 h; Potency, µM (doses to about 115 µM), without a hit: at the top dose activity change, negative = cytotoxicity, actives largely listed as inhibitors; 94,000 compounds, 6.6% hits; AID 1345083; further: nearly all actives have a fitted effect of over 60% in size
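ATP-coupled CellTiter-Glo luminescence served as viability read-out, recorded 10 min after reagent addition at room temperature. HEK 293 cells, 250 cells/well, had been incubated with pintool-transferred compound for 48 or 72 hr at 37 degree Celsius.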
Luciferase inh: blocks purified firefly luciferase enzyme activity. P08659. purified P. pyralis luciferase, luminescence, biochemical. Potency, µM (titrated, usually from 115 µM), hits mostly inhibitors. 76,000 compounds, 2.5% hits. AID 1347043; further: nearly all actives have a fitted effect of over 65% in size
Target sequence (P08659 whole entry, looked up): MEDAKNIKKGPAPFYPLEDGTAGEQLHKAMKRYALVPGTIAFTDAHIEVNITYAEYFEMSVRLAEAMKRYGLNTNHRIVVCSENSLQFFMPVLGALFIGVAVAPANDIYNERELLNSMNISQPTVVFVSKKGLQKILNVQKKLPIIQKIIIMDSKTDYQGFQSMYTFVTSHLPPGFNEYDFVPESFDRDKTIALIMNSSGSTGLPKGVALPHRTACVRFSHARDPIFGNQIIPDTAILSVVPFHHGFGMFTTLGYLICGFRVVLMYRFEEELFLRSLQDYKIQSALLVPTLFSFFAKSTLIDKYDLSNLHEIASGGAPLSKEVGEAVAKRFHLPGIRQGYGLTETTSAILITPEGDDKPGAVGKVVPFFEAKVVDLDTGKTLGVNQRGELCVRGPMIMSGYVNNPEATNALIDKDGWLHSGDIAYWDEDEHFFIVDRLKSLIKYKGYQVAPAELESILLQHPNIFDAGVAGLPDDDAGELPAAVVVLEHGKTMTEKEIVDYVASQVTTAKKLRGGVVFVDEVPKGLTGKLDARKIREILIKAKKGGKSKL
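Luminescence read by CCD imager after adding enzyme (10nM final) to wells holding compound, titrated in qHTS. Substrates 10uM each D-luciferin and ATP; buffer 50mM Tris acetate pH 7.5, 10mM Mg acetate, Tween-20, BSA.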
* hit, by the source's call; i = inactive; ? = inconclusive; nt = no result shown; [ ] = dose if it differs, or a comment. This is a sample that favours compounds with a hit; in the whole collection about 11% have one here. Unless noted, the call rests on the fitted dose curve; in most records, active means well fitted curve in the direction sought with a large enough effect; inconclusive means small, poorly fitted or top-dose-only effect, or another doubt; inactive means no such curve, though single readings can be large; an effect the other way counts as inactive or inconclusive. On the % scale 0 is the no-effect control and ±100 the full control effect; potency means the concentration at half of the fitted maximal effect.

SMILES	NIH3T3 tox	NPR1 antag	HEK cytotox	Luciferase inh
O=C1NC(=NC2CCCC2)C2(CCCN(Cc3ccccc3)C2)N1c1cc(F)cc(F)c1 (stereo not drawn)	2%	nt	-9%	nt
CC(=O)Nc1ccc(CN2CCC3(CC2)COc2ccccc2C(=O)N3)cc1	3%	-3%	?	i
CC(c1ccc(F)cc1)N1Cc2cc(NC(=O)Cc3cccs3)ccc2OCC1=O (stereo not drawn)	?	?	40µM*	i
O=C(NCCc1ccc(Cl)cc1)C1CCN(C(=O)c2ccc(-c3cccs3)cc2)CC1	?	nt	45µM*	nt
O=C(CN1C(=O)NC(c2ccc(Cl)cc2)C2=C1COC2=O)Nc1cc(F)ccc1F (stereo not drawn)	?	-17%	45µM*	i
Cc1ccc(NC(=O)N2CCc3c(c4ccccc4n3CC3CC3)C2)cc1	25µM*	-26%	?	14µM*
O=C(O)CCn1ncc2cc(OCC3CCN(C(=O)C4CCCC4)CC3)ccc21	?	1%[70.6 µM]	3%[172 µM]	?
NC(=O)c1noc(CN2CCOc3c(O)cc(-c4csc5ccccc45)cc3C2)n1	?	-15%	?	i
CC(=O)NC1(C)CCN(Cc2cnc(-c3cccc(F)c3)s2)CC1	-17%[138 µM]	?	?	?
CCCN1Cc2ccccc2NC(=O)C12CCNC2 (stereo not drawn)	i	nt	i	nt
C1=C(c2cc(-c3ccncc3)cn3cncc23)CCOC1	25µM*	4%[70.6 µM]	100µM*	i
CC(C)n1cc(CN2CCC(CO)(Cc3ccccc3Cl)CC2)cn1	1%	-1%	-19%	i
Cn1ccc2c(C(=O)NCc3cccnc3)nc(-c3ccccc3C(F)(F)F)cc21	45µM*	-3%[70.6 µM]	71µM*	i
COCCc1noc([C@@H]2CC(F)(F)CN2C(=O)CCn2cccn2)n1	-6%	5%	-8%	i
CCCOc1ccc(CN2CCC3(CC2)CC(O)CCO3)cc1OC (stereo not drawn)	0%	1%	-8%	i
O=C(NC1CCCCC1)C1CCc2ncc(-c3ccsc3)n2C1 (stereo not drawn)	?	-14%	?	i
Cc1noc(C)c1S(=O)(=O)N[C@@H]1C[C@H](Cn2cc(-c3cccnc3)nn2)[C@@H](O)[C@H]1O	22µM*	-2%	40µM*	i
CCc1noc(-c2cn(C3CCN(C(=O)c4ccc(F)c(Cl)c4)C3)nn2)n1 (stereo not drawn)	?	-25%	?	i
OC1(CN2CCN(c3ccc(F)c(Cl)c3)CC2)CCCNC1 (stereo not drawn)	?	3%	79µM*	i
CC(C)c1ccc(Nc2n[nH]c(C(O)C3CC3)n2)cc1 (stereo not drawn)	?	-17%[70.6 µM]	?	16µM*
O=C1CCN(C2CCOCC2)CCOCCN1	-17%	-6%	-20%	i
CN1CCc2c([nH]c3ccccc23)C12CCN(C(=O)c1ccc(Cn3ccnc3)o1)CC2	-24%	1%	89µM*	i
COc1cccc(C(=O)NC2CCN(c3cc(-c4cccs4)[nH]n3)CC2)c1	?	-24%	?	i
C[C@@H](N)C(=O)N1CCC(C(=O)Nc2cccc(-c3cccc(Cl)c3)c2)CC1	28µM*	4%	40µM*	i
Cn1cnc(S(=O)(=O)N2CCC3(CC2)CC(OCC2CC2)CCO3)c1 (stereo not drawn)	?	0%	-1%	i
COc1ccc(N2CC(C(=O)N3CCC(C(=O)NC4CC4)C3)NC2=O)cc1 (stereo not drawn)	-8%	24%	4%	i
COc1ccccc1-c1cccc(CN2CCCC(C(=O)NCc3cccc(F)c3)C2)c1 (stereo not drawn)	?	nt	13µM*	nt
O=S(=O)(N[C@@H]1CCOC[C@H]1OCc1ccccn1)c1ccc(F)cc1	-14%	-7%	-29%	i
COc1cc(NC(=O)c2cc3c(N4CCCC4)nc(C)cn3n2)cc(OC)c1OC	?	0%	45µM*	i
Cc1ccc(-c2cn3c(n2)CO[C@@H](CNCc2ccc(-c4ccccn4)cc2)C3)cc1	40µM*	?	35µM*	35µM*
